Experimental data from PubChem BioAssay (NCATS).
Records with an inconclusive call do not appear. The source made the active and inactive calls. Calls come from the whole dose curve; as a rule, active = well fitted inhibition curve with a large enough effect; inconclusive = small, poorly fitted or top-dose-only effect; inactive = flat fitted curve, though single readings scatter. Where a SMILES comes first, the peptide text is derived from it. [ ]: non-standard residue; d: D form.

What was measured:
Test in all cases: Cytotoxic Profiling of Annotated Libraries Using Quantitative High-Throughput Screening (AID 1296008); note: nearly all actives have a fitted effect of over 60% in size
Details in all cases: Five cell lines viability, CellTiter-Glo ATP luminescence, 48-72 h; max response: active compounds read low
CRL-7250 = normal cell line; tested on: CRL-7250
In short: (§1)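 Cytotoxicity was measured as CellTiter-Glo ATP luminescence, read after 10 min at room temperature. Compound treatment of the cells lasted 48 or 72 hr at 37 degrees Celsius in a qHTS format.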

HEK293 = tested on: HEK293
In short: as §1

HaCat = tested on: HaCat
In short: as §1

KB-3-1 = tested on: KB-3-1
In short: as §1

NIH3T3 = tested on: NIH3T3
In short: as §1

Measured: max response
% is set by controls: 0 for no effect and ±100 for the full control effect.

CC1C/C=C/C=C\CCCCC(O)C/C=C/C(=O)O1 (stereo not given)
inactive: CRL-7250 4.17% | HEK293 | HaCat -3.25% | KB-3-1 1.87% | NIH3T3

C[C@@H]1O[C@@H](O[C@H]2[C@H](O[C@H]3[C@H](O[C@H]4CC[C@@]5(CO)C(CC[C@]6(C)C5CC=C5C7CC(C)(C)C[C@@H](O)[C@]7(C)CC[C@]56C)C4(C)C)O[C@H](C(=O)O)[C@@H](O)[C@@H]3O)OC[C@@H](O)[C@@H]2O)[C@H](O)[C@H](O)[C@H]1O (stereo not given in full)
inactive: CRL-7250 | HEK293 | HaCat 4.17% | KB-3-1 5.01% | NIH3T3 -0.118%

CCOC(=O)[C@H]1O[C@@H]1C(=O)N[C@@H](CC(C)C)C(=O)NCCC(C)C
inactive: CRL-7250 | HEK293 | HaCat | KB-3-1 | NIH3T3 -2.92%

CC(=O)N[C@H](Cc1ccc(O)cc1)C(=O)N[C@H](CCCN=C(N)N)C(=O)N[C@H](Cc1ccccc1)C(N)=O (Ac-[dY]-[dR]-[dF]-NH2)
inactive: CRL-7250 -2.02% | HEK293 | HaCat -6.09% | KB-3-1 | NIH3T3

CC1(C)CC[C@]2(C(=O)O)CC[C@]3(C)C(=CCC4[C@@]5(C)CC[C@H](O[C@@H]6O[C@H](C(=O)O)[C@@H](O)[C@H](O)[C@H]6O)C(C)(CO)C5CC[C@]43C)C2C1 (stereo not given in full)
inactive: CRL-7250 4.13% | HEK293 | HaCat -0.619% | KB-3-1 | NIH3T3 -4.92%

C=C1CC23CC1(O)CCC2C1=CC2OC(=O)C(C)(C2O)C1C3C(=O)O (stereo not given)
inactive: CRL-7250 -8.2% | HEK293 | HaCat | KB-3-1 | NIH3T3 -19.3%
